# A number with no mark means an inactive call. Results filed as inconclusive are left out. A call without a number means that no potency is given here. Active and inactive are the calls of the source. Unless noted, calls come from the whole dose curve.
# Experiments:
# [1] = Nuclear factor erythroid 2-related factor 2/antioxidant responsive element (Nrf2/ARE) small molecule agonists: qHTS cell viability counter screen in human keratinocytes (AID 1919968; active = well fitted curve in the direction sought with a large enough effect in the repeat runs; an effect the other way counts as inactive or inconclusive; note: nearly all actives have a fitted effect of over 55% in size; note: potency is the fitted concentration of half-maximal effect)
# In short: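 KeratinoSens HaCaT cells, 1,500/well, preincubated 5 h, then exposed to compounds in DMSO for 23 h at 37 C/5% CO2. Viability read as CellTiter-Fluor fluorescence after 1 h, in the same wells as the ARE-luciferase read.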
# [2] = Nuclear factor erythroid 2-related factor 2/antioxidant responsive element (Nrf2/ARE) small molecule agonists: luciferase reporter gene qHTS assay in human keratinocytes (AID 1919969); note: nearly all actives have a fitted effect of over 35% in size; note: potency is the fitted concentration of half-maximal effect
# [3] = target: Gonadotropin-releasing hormone receptor (Homo sapiens) (UniProt P30968); assay: Human gonadotropin-releasing hormone receptor (GnRHR) small molecule agonists, calcium flux assay in GnRHR-HEK293 cells (AID 1920063); note: nearly all actives have a fitted effect of over 35% in size
# Sequence of Gonadotropin-releasing hormone receptor (Homo sapiens) (P30968 whole entry, looked up): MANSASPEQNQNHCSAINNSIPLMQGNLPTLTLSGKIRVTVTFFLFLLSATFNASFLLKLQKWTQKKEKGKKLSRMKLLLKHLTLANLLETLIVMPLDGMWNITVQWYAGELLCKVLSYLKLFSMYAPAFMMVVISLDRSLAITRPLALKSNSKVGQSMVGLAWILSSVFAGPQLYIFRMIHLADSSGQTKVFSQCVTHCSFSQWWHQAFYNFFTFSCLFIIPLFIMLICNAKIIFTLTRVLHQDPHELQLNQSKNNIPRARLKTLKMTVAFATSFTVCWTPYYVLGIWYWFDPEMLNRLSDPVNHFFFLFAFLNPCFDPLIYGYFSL
# In short: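 HEK293 cells stably expressing human GnRHR were dye-loaded for 1 h at 37 C. Compound was added in agonist mode and fluorescence (Ex/Em 480/540) recorded kinetically for 3 min. Fifteen concentrations, triplicates.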
# [4] = target: KiSS-1 receptor (Homo sapiens) (UniProt Q969F8); assay: Human kisspeptin (KISS1R) small molecule agonists, calcium flux assay in KISS1R-HEK293 cells (AID 1920064; active = well fitted curve in the direction sought with a large enough effect in the repeat runs; an effect the other way counts as inactive or inconclusive)
# Sequence of KiSS-1 receptor (Homo sapiens) (Q969F8 whole entry, looked up): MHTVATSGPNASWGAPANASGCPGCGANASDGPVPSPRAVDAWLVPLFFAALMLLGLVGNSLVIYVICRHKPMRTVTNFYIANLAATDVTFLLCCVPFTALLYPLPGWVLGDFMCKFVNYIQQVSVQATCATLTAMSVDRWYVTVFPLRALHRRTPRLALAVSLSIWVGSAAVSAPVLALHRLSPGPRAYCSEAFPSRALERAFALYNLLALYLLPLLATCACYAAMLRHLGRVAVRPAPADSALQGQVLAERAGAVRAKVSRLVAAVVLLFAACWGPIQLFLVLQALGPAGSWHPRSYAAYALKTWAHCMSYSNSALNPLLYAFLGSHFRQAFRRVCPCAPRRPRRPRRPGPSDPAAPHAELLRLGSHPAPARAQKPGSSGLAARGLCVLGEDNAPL
# In short: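 HEK293 cells stably expressing human KISS1R were loaded with calcium dye for 1 h at 37 C, then given compound; fluorescence (Ex/Em 480/540) was read kinetically for 3 min. Fifteen concentrations, triplicate.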
# [5] = G protein-coupled receptor (GPCR) small molecule agonists, calcium flux assay: HEK293 wild type cell line counter screen (AID 1920065)
# In short: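 Wild-type HEK293 cells plated 18 h, loaded with calcium dye 1 h at 37 C, then compounds added in agonist mode (ATP as positive control). Kinetic fluorescence Ex/Em 480/540 recorded 3 min at 1 sec intervals; 15 concentrations, triplicate.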
# [6] = p53 small molecule agonists, cell-based qHTS assay with rat liver microsomes: qHTS cell viability counter screen (AID 1963580); note: nearly all actives have a fitted effect of over 45% in size
# In short: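 Viability is assessed in parallel with the p53 reporter read: HCT-116 p53RE-bla cells receive compounds plus rat microsomes and NADPH (0.5 mg/mL final apiece), incubate 16 h at 37 C, and then CellTiter-Glo luminescence is recorded.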
# [7] = p53 small molecule agonists, cell-based qHTS assay: qHTS cell viability counter screen (AID 1963581); note: nearly all actives have a fitted effect of over 45% in size
# In short: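 p53RE-bla HCT-116 cells, compounds added 5 h after plating and incubated 16 h at 37 C. Cytotoxicity measured in the same wells as intracellular ATP by CellTiter-Glo luminescence after 30 min at room temperature.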
# [8] = target: 5-hydroxytryptamine receptor 2A (Homo sapiens) (UniProt P28223); assay: 5-hydroxytryptamine receptor 2A (HTR2A) small molecule antagonists, cell-based qHTS assay (AID 1963586); note: nearly all actives have a fitted effect of over 45% in size
# Sequence of 5-hydroxytryptamine receptor 2A (Homo sapiens) (P28223 whole entry, looked up): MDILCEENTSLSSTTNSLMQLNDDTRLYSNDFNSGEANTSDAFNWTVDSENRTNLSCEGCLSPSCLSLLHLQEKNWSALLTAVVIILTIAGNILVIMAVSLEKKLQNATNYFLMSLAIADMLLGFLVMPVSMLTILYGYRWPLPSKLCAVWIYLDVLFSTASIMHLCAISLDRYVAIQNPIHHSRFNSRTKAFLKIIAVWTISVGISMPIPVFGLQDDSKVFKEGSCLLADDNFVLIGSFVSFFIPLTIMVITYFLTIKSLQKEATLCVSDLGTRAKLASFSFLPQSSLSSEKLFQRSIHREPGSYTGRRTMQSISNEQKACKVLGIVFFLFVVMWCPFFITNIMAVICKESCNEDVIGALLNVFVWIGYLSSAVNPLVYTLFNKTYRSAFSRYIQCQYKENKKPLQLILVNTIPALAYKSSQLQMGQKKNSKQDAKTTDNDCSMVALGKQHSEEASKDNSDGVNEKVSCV
# In short: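 Antagonist-mode intracellular calcium assay: DOI (4 nM) added after 5 min compound pre-incubation at room temperature to dye-loaded HTR2A-CHO cells. Fluorescence followed for 3 min, sampled every second.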
# [9] = target: 5-hydroxytryptamine receptor 2A (Homo sapiens) (UniProt P28223); assay: 5-hydroxytryptamine receptor 2A (HTR2A) small molecule agonists, cell-based qHTS assay (AID 1963587); note: nearly all actives have a fitted effect of over 30% in size
# In short: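 CHO cells stably expressing human HTR2A, plated 18 h, loaded with calcium dye 1 h at 37 C. Agonist mode: compounds added and intracellular calcium fluorescence recorded kinetically for 2 min at 1 sec intervals.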
# [10] = target: Muscarinic acetylcholine receptor M1 (Homo sapiens) (UniProt P11229); assay: Cholinergic receptor muscarinic 1 (CHRM1) small molecule agonists, cell-based qHTS assay (AID 1963589); note: nearly all actives have a fitted effect of over 35% in size
# Sequence of Muscarinic acetylcholine receptor M1 (Homo sapiens) (P11229 whole entry, looked up): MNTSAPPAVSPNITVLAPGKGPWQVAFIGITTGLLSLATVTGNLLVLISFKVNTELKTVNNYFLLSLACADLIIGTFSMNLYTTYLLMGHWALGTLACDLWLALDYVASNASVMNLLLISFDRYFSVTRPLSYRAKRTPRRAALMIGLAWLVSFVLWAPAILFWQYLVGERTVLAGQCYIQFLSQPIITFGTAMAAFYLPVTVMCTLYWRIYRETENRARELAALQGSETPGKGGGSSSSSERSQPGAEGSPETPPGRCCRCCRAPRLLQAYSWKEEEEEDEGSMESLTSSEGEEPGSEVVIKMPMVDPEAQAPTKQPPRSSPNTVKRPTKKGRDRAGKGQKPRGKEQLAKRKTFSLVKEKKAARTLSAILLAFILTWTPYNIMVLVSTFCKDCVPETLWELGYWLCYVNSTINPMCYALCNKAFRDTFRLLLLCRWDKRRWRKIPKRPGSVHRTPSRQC
# In short: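 CHO cells stably expressing human CHRM1 were loaded with calcium dye for 1 h at 37 C, then compound was added in agonist mode. Intracellular calcium fluorescence was followed kinetically at 1 s intervals. Fifteen concentrations were tested in three independent runs.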
# [11] = target: D(2) dopamine receptor (Homo sapiens) (UniProt P14416); assay: Dopamine D2 receptor (DRD2) small molecule agonists, cell-based qHTS assay (AID 1963594); note: nearly all actives have a fitted effect of over 35% in size
# Sequence of D(2) dopamine receptor (Homo sapiens) (P14416 whole entry, looked up): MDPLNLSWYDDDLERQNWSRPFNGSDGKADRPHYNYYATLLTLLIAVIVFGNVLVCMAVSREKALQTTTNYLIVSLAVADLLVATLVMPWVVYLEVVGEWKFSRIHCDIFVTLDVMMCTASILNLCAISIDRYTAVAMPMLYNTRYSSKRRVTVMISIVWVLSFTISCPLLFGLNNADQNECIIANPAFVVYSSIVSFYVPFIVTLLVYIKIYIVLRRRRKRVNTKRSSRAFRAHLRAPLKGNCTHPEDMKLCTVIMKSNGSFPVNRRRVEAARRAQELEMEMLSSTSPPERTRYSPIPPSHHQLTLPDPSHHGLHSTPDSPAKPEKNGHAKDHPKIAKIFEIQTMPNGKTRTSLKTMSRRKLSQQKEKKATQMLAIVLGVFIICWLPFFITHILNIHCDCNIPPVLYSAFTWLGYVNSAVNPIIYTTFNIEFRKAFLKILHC
# In short: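 HEK293 cells stably expressing human DRD2, pre-treated with PDE inhibitor Ro20-1724 (0.1 mM final) and compound 10 min at room temperature, then stimulated with NKH477 (200nM […]) for 30 min. cAMP read by HTRF (665/620 nm).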
# [12] = target: D(2) dopamine receptor (Homo sapiens) (UniProt P14416); assay: Dopamine D2 receptor (DRD2) small molecule antagonists, cell-based qHTS assay (AID 1963595; active = well fitted inhibition curve with a large enough effect in the signal ratio in the repeat runs, with a control signal flat; the % refers to the signal ratio; note: potency is the fitted concentration of half-maximal effect)
# In short: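 Human DRD2 antagonist qHTS measuring cAMP by HTRF. The cells are exposed to compound for 10 min, then to NKH477 (200 nM) and quinpirole (12 nM) for 30 min at RT, with Ro20-1724 (0.1 mM) present throughout.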
# [13] = target: Muscarinic acetylcholine receptor M1 (Homo sapiens) (UniProt P11229); assay: Cholinergic receptor muscarinic 1 (CHRM1) small molecule antagonists, cell-based qHTS assay (AID 1963588); note: nearly all actives have a fitted effect of over 40% in size
# In short: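 CHRM1-CHO calcium-flux assay, antagonist mode. Cells were seeded 18 h, dye-loaded 1 h at 37 C and given compound for 5 min at RT, then acetylcholine was added at 50nM. FDSS fluorescence was read 3 min; 15 concentrations, three runs.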
# [14] = cAMP Responsive Elements (CRE) small molecule agonists, cell-based qHTS assay (AID 1963590)
# In short: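 CRE-bla HEK 293T cells, 2,000/well in DMEM with 10% dialyzed FBS and 25 mM HEPES, pre-incubated 18 h at 37 C, then exposed to compound 3 h at 37 C. Beta-lactamase reporter read with LiveBLAzer B/G FRET substrate after 2 h at room temperature.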
# [15] = target: Beta-2 adrenergic receptor (Homo sapiens) (UniProt P07550); assay: Adrenergic beta2 receptor (ADRB2) small molecule antagonists, cell-based qHTS assay (AID 1963592); note: nearly all actives have a fitted effect of over 50% in size; note: potency is the fitted concentration of half-maximal effect
# Sequence of Beta-2 adrenergic receptor (Homo sapiens) (P07550 whole entry, looked up): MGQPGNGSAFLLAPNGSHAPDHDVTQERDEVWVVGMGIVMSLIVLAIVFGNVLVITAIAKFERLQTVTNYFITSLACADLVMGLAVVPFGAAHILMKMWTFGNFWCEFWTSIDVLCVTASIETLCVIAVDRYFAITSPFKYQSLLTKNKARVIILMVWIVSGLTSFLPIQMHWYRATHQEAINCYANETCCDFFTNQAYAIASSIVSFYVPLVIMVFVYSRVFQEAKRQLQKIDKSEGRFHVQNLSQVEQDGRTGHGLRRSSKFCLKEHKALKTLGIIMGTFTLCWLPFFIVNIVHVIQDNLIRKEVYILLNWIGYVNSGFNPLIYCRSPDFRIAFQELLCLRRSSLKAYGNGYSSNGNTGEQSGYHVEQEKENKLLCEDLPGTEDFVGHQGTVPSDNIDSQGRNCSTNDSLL
# In short: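 Cells (CHO, stable ADRB2 overexpression) incubated 18-20hr at 37C; compounds added from DMSO; agonist mix (1nM isoproterenol, 100uM IBMX, 25uM Ro-20-1724) added; 0.5hr RT; d2-cAMP and anti-cAMP-cryptate added; 1hr RT; 665/615 nm read.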
# [16] = cAMP Responsive Elements (CRE) small molecule antagonists, cell-based qHTS assay (AID 1963591; active = well fitted inhibition curve with a large enough effect in the signal ratio in the repeat runs, not every such curve was filed as active; the % refers to the signal ratio)
# In short: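 CRE-bla HEK293T cells plated 18 h, then given compound plus NKH477 at 0.25 uM final for 3 h at 37C. Beta-lactamase reporter read with LiveBLAzer B/G FRET substrate after 2 h at room temperature.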
# [17] = target: Beta-2 adrenergic receptor (Homo sapiens) (UniProt P07550); assay: Adrenergic beta2 receptor (ADRB2) small molecule agonists, cell-based qHTS assay (AID 1963593);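 note: CHO cells stably overexpressing human ADRB2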
# In short: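 CHO cells stably over-expressing ADRB2 were plated overnight at 37C, then dosed with compounds plus a stimulation mix containing 100uM IBMX and 25uM Ro-20-1724 for 0.5hr at room temperature. cAMP was measured by HTRF competition, 1hr.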
SMILES,Potency [1],Potency [2],Potency [3],Potency [4],Potency [5],Potency [6],Potency [7],Potency [8],Potency [9],Potency [10],Potency [11],Potency [12],Potency [13],Potency [14],Potency [15],Potency [16],Potency [17]
c1cc[c]([Bi]([c]2ccccc2)[c]2ccccc2)cc1,inactive,4.86 µM (active),inactive,inactive,inactive,inactive,inactive,inactive,inactive,inactive,inactive,9.69 µM (active),,,,,
O=C1CCCN1C1CCCCC1,inactive,inactive,inactive,inactive,inactive,inactive,inactive,inactive,inactive,,inactive,inactive,inactive,inactive,,,
NNc1nc(-c2ccccc2)cs1,inactive,62.9 µM (active),inactive,inactive,inactive,inactive,inactive,inactive,inactive,inactive,inactive,inactive,inactive,,inactive,,
CN(C)CCOCCO,inactive,inactive,inactive,inactive,inactive,inactive,,inactive,,inactive,,inactive,inactive,inactive,inactive,,
O=C1NC(=O)c2cccc3cccc1c23,inactive,inactive,inactive,inactive,inactive,inactive,inactive,inactive,inactive,,inactive,inactive,inactive,,inactive,inactive,inactive
CO/N=C1\CN(c2nc3c(cc2F)c(=O)c(C(=O)O)cn3C2CC2)CC1CN (configuration not stated),inactive,inactive,inactive,inactive,inactive,inactive,inactive,inactive,inactive,inactive,inactive,inactive,inactive,,,inactive,
Clc1ccc(C(Cn2ccnc2)OCc2ccsc2Cl)c(Cl)c1 (configuration not stated),8.41 µM (active),10.6 µM (active),inactive,inactive,inactive,inactive,inactive,inactive,inactive,inactive,inactive,inactive,,inactive,29.8 µM (active),,
CC(C)COC(=O)COc1ccc(Cl)cc1Cl,inactive,inactive,inactive,inactive,inactive,inactive,inactive,inactive,inactive,inactive,inactive,inactive,inactive,,inactive,,
CCO[C@H](Cc1ccc(OCCc2ccc(OS(C)(=O)=O)cc2)cc1)C(=O)O,inactive,inactive,inactive,inactive,inactive,inactive,inactive,,inactive,inactive,inactive,,inactive,inactive,inactive,inactive,
